D2 PAM-1: human D2 receptor positive allosteric modulation. AID 624464. hit rate 0.23% among 360,000. potentiation, % (concentration not given with the values). DiscoveRx D2 beta-arrestin cells, luminescence, 90 min; 100% = 57 uM dopamine signal; in the data active = potentiation above about 50%; inconclusive = mostly about 30% to 49%
Target sequence (P14416 whole entry, looked up): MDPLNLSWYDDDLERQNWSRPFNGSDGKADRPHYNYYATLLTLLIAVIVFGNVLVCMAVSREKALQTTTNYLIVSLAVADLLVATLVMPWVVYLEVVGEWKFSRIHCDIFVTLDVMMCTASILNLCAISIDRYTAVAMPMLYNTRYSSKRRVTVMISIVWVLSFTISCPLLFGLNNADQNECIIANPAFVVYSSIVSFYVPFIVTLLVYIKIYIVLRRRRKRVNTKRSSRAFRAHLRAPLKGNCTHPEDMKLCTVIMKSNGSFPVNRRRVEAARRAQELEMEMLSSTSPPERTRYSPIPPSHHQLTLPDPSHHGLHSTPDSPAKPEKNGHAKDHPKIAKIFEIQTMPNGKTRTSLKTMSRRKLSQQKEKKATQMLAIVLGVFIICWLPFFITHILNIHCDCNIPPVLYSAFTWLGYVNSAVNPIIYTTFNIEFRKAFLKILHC
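D2 cells co-treated with compound plus 50 nM dopamine (EC20) for 90 min at 37 deg C to detect potentiation. Beta-arrestin recruitment was read as enzyme-fragment luminescence after 1 h at ambient temperature. Full response was set by 57 uM dopamine.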
D2 antagonist: D2 dopamine receptor (human) antagonism | P14416 | HEK293 TREx D2 cells, calcium flux, dopamine EC80 | inhibition, % at 10 µM | hit rate 2% among 340,000 | AID 485344; in the data active = inhibition above about 30%; inactive = below that, where a call was filed; also: 0% is about no effect
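In this primary screen, negative modulation is detected by tracking calcium flux after an EC80 dopamine challenge in inducible HEK293 T-REx D2 cells preexposed to test compound for 180 s.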
D2 ag-1: activates the human D2 dopamine receptor | P14416 | DiscoveRx PathHunter D2 beta-arrestin, luminescence, 90 min; 100% = 57 uM dopamine signal | activation, % (test concentration not listed) | hit rate 0.084% among 360,000 | AID 624465; in the data active = activation above about 40%; inconclusive = between about 15% and that limit
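Agonist mode: compounds alone added to overnight-plated D2 PathHunter cells for 90 min at 37 C, with 57 uM final dopamine (EC100) defining full response. Beta-arrestin recruitment detected by chemiluminescent reagent, read after 1 h at ambient temperature.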
D2 PAM-2: D2 dopamine receptor (human) potentiation; AID 485347; HEK293 T-REx D2, calcium flux, EC20 dopamine potentiation; potentiation, % at 10 µM; P14416; hit rate 0.34% among 340,000;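 active = potentiation over 3 SD above the plate norm, cut at about 30% in these data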; also: 0% is about no effect
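Using a no-wash calcium dye in inducible, force-coupled HEK293 Trex cells expressing D2, we tracked fluorescence each second for 180 s after compound, then for 180 s after EC20 dopamine to detect augmented signalling.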
D2 ag-2: activates the human D2 dopamine receptor. P14416. hit rate 0.53% among 340,000. activation, % at 2 µM. HEK293 T-REx D2 cells, calcium flux agonist mode. AID 485358;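 active = activation over 3 SD above normal in the single-dose calcium agonist read, cut at about 30% in these data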; also: 0% is about no effect
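Calcium-flux readout, 1 cycle/sec over 180 s following compound pin transfer, in inducible HEK293 Trex D2 cells (force-coupled); dopamine controls included. Positive calcium responses during this window marked compounds as potential agonists.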
Active calls of the source: *; ? = inconclusive; / = no result given. This is a sample that favours compounds with a hit; in the whole collection about 2.4% have one here.

SMILES | D2 PAM-1 | D2 antagonist | D2 ag-1 | D2 PAM-2 | D2 ag-2
O=C(COC(=O)Cc1ccsc1)Nc1ccccc1 | -2 | 1 | 1 | 6 | 0
O=C(CCCOc1ccccc1)Nc1nc2ccccc2[nH]1 | -1 | -2 | -2 | 70* | 0
O=C(c1ccco1)N1CCN(C(=O)C2CCN(S(=O)(=O)c3cnc[nH]3)CC2)CC1 | -19 | 52* | -2 | 13 | 1
O=C(Nc1ccccc1)Nc1ccccc1Br | -4 | 42* | 2 | 1 | -4
Cc1ccc(NC(=O)Cn2cc(C(=O)C3CCCCC3)c3ccccc32)c(C)c1 | / | / | / | -9 | 0
CC(NC(=O)c1cc(S(=O)(=O)N(C)C)ccc1Cl)C1CC2CCC1C2 (stereo not given) | -1 | 35* | 0 | -5 | 0
CN1C2CCC1CC(OC(c1ccccc1)c1ccccc1)C2 (stereo not given) | -24 | 36* | -3 | -24 | 0
O=C(NCC1COc2ccccc2O1)c1ccc(Cl)c(S(=O)(=O)N2CCOCC2)c1 (stereo not given) | -1 | 31* | -2 | -1 | 1
COc1ccc(S(=O)(=O)N2CCOCC2)cc1NC(=O)COc1ccccc1OC | -3 | -40 | 0 | 2 | 0
CCCn1cnnc1CNC(=O)[C@H]1O[C@@H](n2cnc3c(N)ncnc32)[C@H](O)[C@@H]1O | -5 | / | -5 | / | /
COC(=O)C1=CN(Cc2ccc(C)cc2)C=C(C(=O)OC)C1c1cc(OC)c(OC)c(OC)c1 | -15 | -5 | -3 | -3 | 1
O=C(Nc1ccccc1OC(F)F)c1ccc(S(=O)(=O)N2CCOCC2)cc1 | 1 | -13 | 0 | 4 | -1
C=CCn1c(=O)[nH]c2cc(C(=O)N3CC=C(c4ccccc4)CC3)ccc2c1=O | 11 | 36* | -2 | 6 | -1
CCC(C(=O)NCCc1ccc(OC)c(OC)c1)n1nc(C)n2c(cc3occc32)c1=O (stereo not given) | 1 | 33* | -2 | -5 | 0
CCOC(=O)c1cnc(-n2nc(C)cc2C)nc1Nc1ccccc1OC | / | 6 | / | 9 | 0
O=C(Nc1ccccc1)/C(=C1\CCCN1)[N+](=O)[O-] | 0 | -19 | 0 | -3 | 2
CC12CCC(C(=O)N3CCN(c4ccccc4)CC3)(CC1=O)C2(C)C (stereo not given) | 9 | 16 | 2 | -7 | 0
COc1ccccc1N1CCN(CCCCN2C(=O)C3CCCN3C2=O)CC1 (stereo not given) | -24 | / | 2 | / | /
CCOc1ccc(N(C)S(=O)(=O)c2c(C(=O)N3CCC(C)CC3)c(C)n(C)c2C)cc1 | / | / | / | -2 | 1
COc1ccc(S(=O)(=O)Nc2ccc(S(=O)(=O)Nc3nccs3)cc2)cc1 | 1 | 50* | -2 | -1 | 0
COc1ccc(C(=O)NCCc2nnc3ccc(SCC(=O)Nc4cc(C)on4)nn23)cc1 | -13 | -2 | 0 | 14 | 0
Cc1ccccc1NC(=O)C1CCN(C(=O)c2cnn(-c3ccccc3)c2-n2cccc2)CC1 | / | / | / | -3 | 1
COc1ccc(OCc2nnc(SCC(=O)Nc3ccc(C)cc3)o2)cc1 | 2 | -11 | -1 | 7 | 0
CCCCOC(=O)c1ccc(Nc2ncnc3c2cnn3-c2cccc(C)c2)cc1 | / | / | / | -2 | -1
O=C1CC(N2CCOCC2)C(=O)N1c1ccccc1Cl (stereo not given) | -2 | -11 | -5 | 57* | 0
SMILES | D2 PAM-1 | D2 antagonist | D2 ag-1 | D2 PAM-2 | D2 ag-2
Cc1cccc(NC(=S)NC2CC3C=CC2C3)c1 (stereo not given) | -10 | 2 | 0 | -7 | -1
COc1ccc([N+](=O)[O-])cc1NC(=O)C(C)N1CCCC1 (stereo not given) | -24 | 31* | -6 | -11 | 0
COc1ccc(NCC(=O)Nc2cccc(C(F)(F)F)c2)cc1S(=O)(=O)N1CCOCC1 | -2 | / | -1 | / | /
O=C(CN1CCOCC1)N/N=C/c1cccc2ccccc12 | -15 | / | -3 | / | /
CCN(CC)c1ccc2cc(C(C)=O)c(=O)oc2c1 | -19 | -29 | -4 | 11 | 35*
COc1ccc(NC(=O)CCN2C(=O)c3ccncc3C2=O)cc1OC | -14 | 34* | -6 | 0 | 0
O=C1c2cccc3c([N+](=O)[O-])ccc(c23)C(=O)N1O | 4 | 27 | 42* | -2 | 0
CCC(NC(=O)CSc1nnnn1C1CC1)c1ccc(Br)cc1 (stereo not given) | -4 | -21 | -5 | -16 | 0
CCN1C(=O)c2ccccc2Sc2ccc(C(=O)NCCC(C)C)cc21 | -21 | 44* | -4 | -26 | 0
COc1ccc(C(=O)Nc2cccc3c2CCCC3)cc1 | -1 | -7 | 1 | -6 | 0
CCC(C)NC(=O)Cn1c(=O)n(CC2CCC(C(=O)NC)CC2)c(=O)c2sccc21 (stereo not given) | / | / | / | / | 0
O=C(CSc1nnc(NC(=O)c2ccccc2F)s1)Nc1ccccc1F | 5 | 36* | 0 | -9 | 0
C=CCn1c(SCc2cc(=O)n3ccsc3n2)nc2sc(C)c(C)c2c1=O | -10 | -2 | 2 | 36* | 0
COC(=O)c1c(CSc2ccc(Cl)cc2)noc1C(=O)NCc1ccco1 | -12 | 38* | 3 | -20 | 0
Cc1sc(NC(=O)CCC(=O)O)c(C(N)=O)c1-c1ccccc1 | 15 | 47* | 0 | 4 | 0
Cc1ccc(S(=O)(=O)Nc2ccc3c(c2)C(=O)c2ccccc2-3)cc1 | -6 | / | -7 | / | /
CCCOc1ccc(C(=O)NNC(=S)NC(=O)c2ccccc2)cc1 | -17 | -8 | 0 | -18 | 45*
COc1ccc(S(=O)(=O)CCc2nc3ccccc3s2)cc1 | -2 | 59* | -3 | -3 | 0
CCCC(C)c1nnc(NC(=O)CCS(=O)(=O)Cc2ccccc2)s1 (stereo not given) | -7 | -15 | -8 | -9 | 0
CCOC(=O)C1(CCOc2ccccc2)CCN(Cc2ccc(O)c(OCC)c2)CC1 | -26 | 39* | 8 | -14 | 0
CCN(CC)c1ccc(CN(C(=O)c2cccs2)C2CCS(=O)(=O)C2)cc1 (stereo not given) | -14 | 30* | -5 | 9 | 0
CC1(C(=O)NS(=O)(=O)c2cccc(F)c2)CCN1C(=O)CCc1ccccc1 (stereo not given) | 3 | / | 11 | / | /

Compound activity deposited in PubChem BioAssay by National Center for Advancing Translational Sciences (NCATS).
